# A number with no mark means an inactive call. Where a call stands in place of a potency, no number is given. For some assays here: Potency and affinity values are given separately. Activity calls are given as the source filed them. Unless noted, the rule behind the calls is not given here.
# What was measured:
# [1] = antimalarial activity against Dd2 strain (AID 2302;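 active = growth inhibition above 50% at the single 2 µM test dose, taken to imply half-maximal potency below 2 µM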); settings: P. falciparum Dd2 in RBCs, LDH growth readout, 72 h; at 2 µM; stronger effect = higher value
# [2] = HepG2 cytotoxicity, primary screen, cytotoxicity control for P. falciparum antimalarial project, cell-based, ATP luminescence (AID 2303;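 active = inhibition above 50%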); settings: HepG2 viability, 24-48 h, at 10 µM, stronger effect = higher value
# [3] = target: L-lactate dehydrogenase (Plasmodium falciparum (isolate CDC / Honduras)) (UniProt Q27743); assay: PfLDH activity inhibition – cell lysate, 3D7 strain, counter-screen for P. falciparum growth inhibition project (AID 2304); settings: P. falciparum 3D7 crude extract, LDH APAD/NBT absorbance; at 2 µM; stronger effect = higher value
# Chain of L-lactate dehydrogenase (Plasmodium falciparum (isolate CDC / Honduras)) (Q27743 whole entry, looked up): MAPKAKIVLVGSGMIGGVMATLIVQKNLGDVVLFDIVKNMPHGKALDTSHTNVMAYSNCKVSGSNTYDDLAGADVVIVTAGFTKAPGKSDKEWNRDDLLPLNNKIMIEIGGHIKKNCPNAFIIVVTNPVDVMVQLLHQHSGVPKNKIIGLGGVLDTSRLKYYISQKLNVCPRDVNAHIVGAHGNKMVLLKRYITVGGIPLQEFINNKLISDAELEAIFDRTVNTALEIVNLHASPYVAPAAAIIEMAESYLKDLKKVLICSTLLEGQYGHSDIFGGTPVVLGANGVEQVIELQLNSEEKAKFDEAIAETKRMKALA
# [4] = inhibition of 3D7 malaria parasite growth – strain 3D7 (AID 2306); settings: P. falciparum 3D7 erythrocytic growth, LDH absorbance, 72 h; at 2 µM; stronger effect = higher value
# [5] = target: Calcium-dependent protein kinase 1 (Plasmodium falciparum (isolate 3D7)) (UniProt P62344); assay: PfCDPK1 kinase inhibitors, biochemical, TCAMS library (AID 1159585; cut-off not given, nearly all actives have IC50 up to about 0.98 µM;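 note: inhibitors leave more ATP so luminescence rises with inhibition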); settings: recombinant PfCDPK1, Kinase-Glo ATP depletion luminescence
# Chain of Calcium-dependent protein kinase 1 (Plasmodium falciparum (isolate 3D7)) (P62344 whole entry, looked up): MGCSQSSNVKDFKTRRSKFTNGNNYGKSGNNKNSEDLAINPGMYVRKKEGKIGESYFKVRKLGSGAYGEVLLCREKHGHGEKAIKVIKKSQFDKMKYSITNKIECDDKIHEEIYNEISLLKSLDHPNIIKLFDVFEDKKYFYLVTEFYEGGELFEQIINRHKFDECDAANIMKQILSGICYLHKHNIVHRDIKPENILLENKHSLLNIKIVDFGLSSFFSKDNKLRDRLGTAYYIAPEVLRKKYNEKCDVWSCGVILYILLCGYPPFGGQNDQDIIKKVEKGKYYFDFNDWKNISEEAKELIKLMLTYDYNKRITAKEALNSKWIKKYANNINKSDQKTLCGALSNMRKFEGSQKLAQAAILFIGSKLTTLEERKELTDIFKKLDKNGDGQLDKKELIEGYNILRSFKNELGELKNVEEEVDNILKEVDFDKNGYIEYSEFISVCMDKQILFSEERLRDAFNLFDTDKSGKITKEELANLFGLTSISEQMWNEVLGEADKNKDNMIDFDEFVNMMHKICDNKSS
# [6] = target: Plasmodium falciparum protein kinase 6 (PK6, PF3D7_1337100) (UniProt Q8IDW1); assay: PfPK6 kinase inhibitors, biochemical, TCAMS library (AID 1159586); settings: recombinant PfPK6, Kinase-Glo ATP depletion luminescence
# Chain of Plasmodium falciparum protein kinase 6 (PK6, PF3D7_1337100) (Q8IDW1 1-305): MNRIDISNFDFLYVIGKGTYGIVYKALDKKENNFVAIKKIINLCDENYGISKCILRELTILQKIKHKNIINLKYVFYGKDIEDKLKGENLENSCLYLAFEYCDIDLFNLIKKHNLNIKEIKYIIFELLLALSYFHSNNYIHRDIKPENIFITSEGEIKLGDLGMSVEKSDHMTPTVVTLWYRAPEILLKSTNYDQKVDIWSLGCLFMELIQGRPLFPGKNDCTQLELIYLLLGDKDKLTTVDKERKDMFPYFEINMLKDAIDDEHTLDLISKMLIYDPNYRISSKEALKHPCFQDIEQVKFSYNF
# [7] = target: Protein kinase 7 (PK7), Plasmodium falciparum 3D7 (PF3D7_0213400) (UniProt Q7YTF7); assay: inhibition of Plasmodium PK7 catalytic activity – biochemical, TCAMS antimalarial set, Kinase-Glo luminescence (AID 1159587); settings: recombinant PfPK7, Kinase-Glo ATP depletion luminescence
# Chain of Protein kinase 7 (PK7), Plasmodium falciparum 3D7 (PF3D7_0213400) (Q7YTF7 1-343): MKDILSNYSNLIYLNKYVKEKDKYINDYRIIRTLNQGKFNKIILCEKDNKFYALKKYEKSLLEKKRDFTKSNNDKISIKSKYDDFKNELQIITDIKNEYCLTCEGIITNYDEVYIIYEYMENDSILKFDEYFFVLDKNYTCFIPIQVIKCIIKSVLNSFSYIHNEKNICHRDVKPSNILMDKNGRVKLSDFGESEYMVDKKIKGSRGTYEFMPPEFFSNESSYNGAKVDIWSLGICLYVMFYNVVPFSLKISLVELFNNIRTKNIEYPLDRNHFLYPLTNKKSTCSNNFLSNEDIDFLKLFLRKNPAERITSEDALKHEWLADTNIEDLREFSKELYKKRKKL
# [8] = target: Calcium-dependent protein kinase 4 (Plasmodium falciparum (isolate 3D7)) (UniProt Q8IBS5); assay: PfCDPK4 kinase inhibitors, biochemical, TCAMS library (AID 1159588; cut-off not given, nearly all actives have IC50 up to about 0.91 µM); settings: recombinant PfCDPK4, Kinase-Glo ATP depletion luminescence
# Chain of Calcium-dependent protein kinase 4 (Plasmodium falciparum (isolate 3D7)) (Q8IBS5 whole entry, looked up): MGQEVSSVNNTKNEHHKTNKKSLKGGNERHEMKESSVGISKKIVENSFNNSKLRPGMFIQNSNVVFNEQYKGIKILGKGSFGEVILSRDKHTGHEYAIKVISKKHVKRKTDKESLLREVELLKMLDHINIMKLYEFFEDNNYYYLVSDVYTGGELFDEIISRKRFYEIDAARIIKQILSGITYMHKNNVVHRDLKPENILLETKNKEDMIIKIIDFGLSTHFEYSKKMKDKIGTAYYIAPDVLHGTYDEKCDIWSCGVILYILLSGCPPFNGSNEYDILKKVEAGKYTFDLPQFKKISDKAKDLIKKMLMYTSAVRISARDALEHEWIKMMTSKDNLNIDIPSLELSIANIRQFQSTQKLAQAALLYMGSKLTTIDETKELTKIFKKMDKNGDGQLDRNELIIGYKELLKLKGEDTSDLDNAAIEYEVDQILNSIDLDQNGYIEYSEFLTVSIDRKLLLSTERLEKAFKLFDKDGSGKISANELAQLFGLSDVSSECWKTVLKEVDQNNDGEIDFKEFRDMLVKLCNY
SMILES,growth inhibition [1],inhibition [2],inhibition [3] [%],growth inhibition [4],outcome [5],outcome [6],outcome [7],outcome [8]
CCCCCNc1nc2nc(N)nc(N)c2nc1-c1ccccc1,-4%,9%,-2,91% (active),inactive,inactive,inactive,inactive
O=C(/C=C/c1ccc(Cl)c(Cl)c1)NCCCCCN1CCC(NC(=O)Nc2cccc(F)c2)CC1,6%,30%,2,100% (active),inactive,inactive,inactive,inactive
Cc1cc2c(cc1C(F)(F)F)N(C(=O)Nc1cc(C(=O)NC3CCN(Cc4ccccc4)C3)cc(C(F)(F)F)c1)CC2 (stereo not given),97% (active),22%,0,101% (active),inactive,inactive,inactive,inactive
CCOC(=O)c1c[nH]c2c(ccc3ccccc32)c1=O,96% (active),-5%,3,96% (active),inactive,inactive,inactive,inactive
O=C(/C=C/c1ccc(Cl)c(Cl)c1)NCCCCCN1CCCN(C(=O)Nc2ccc(Cl)c(Cl)c2)CC1,2%,55% (active),2,100% (active),inactive,inactive,inactive,inactive
COc1ccc(-c2cccc(NC(=O)c3ccc(C#N)cc3)c2)cc1CN1CCCC1,15%,30%,-5,98% (active),inactive,inactive,inactive,inactive
Cc1cc(N[C@@H](Cc2ccccc2)C(=O)NCc2cccc(F)c2)nc(NCCc2ccccc2)n1,73% (active),7%,0,101% (active),inactive,inactive,inactive,inactive
Cn1cnc(CCNC(=O)c2ccc(-c3cccc(-c4nc5ccc(F)cc5[nH]4)c3)cc2)c1,24%,23%,-5,100% (active),inactive,inactive,inactive,inactive
CN1CCN(c2ccnc3cc4c(cc23)N(C(=O)Nc2ccc3c(c2)CCCC3=O)CC4)CC1,64% (active),5%,-5,100% (active),inactive,inactive,inactive,inactive
COc1cccc(-c2cnc(N)c(-c3nc4ccc(F)cc4[nH]3)c2)c1,43%,47%,5,97% (active),inactive,inactive,inactive,inactive
CN(C)CCNCc1cccc(-c2ccc3c(Nc4ccc(F)cc4Cl)ccnc3c2)c1,98% (active),17%,1,102% (active),inactive,inactive,inactive,inactive
CC(C)c1ncc(-c2ccncc2)c(C2CCC(CNC(=O)c3ccncc3)CC2)n1 (stereo not given),49%,-6%,4,85% (active),inactive,inactive,inactive,inactive
Clc1ncnc2ncn(Cc3cccc(Br)c3)c12,56% (active),-5%,3,91% (active),inactive,inactive,inactive,inactive
COc1ccc(S(=O)(=O)Nc2cc(C)cc(Br)c2OC)cc1N1CCN(C(=O)C(Cl)(Cl)Cl)CC1,66% (active),9%,0,91% (active),inactive,inactive,inactive,inactive
c1cc(-c2ccc(CNCCCn3ccnc3)cc2)cc(-c2nc3ccccc3[nH]2)c1,100% (active),17%,5,101% (active),inactive,inactive,inactive,inactive
CN(C)CCCN1CCN(C(=O)c2cccc(-c3noc(C(F)(F)F)n3)c2)CC1,60% (active),-7%,-4,92% (active),inactive,inactive,inactive,inactive
COc1ccc2ncc(F)c(CCN3C[C@H](CNCc4ccc5ccccc5c4)[C@H](O)C3)c2n1,78% (active),57% (active),-3,100% (active),inactive,inactive,inactive,inactive
O=C(Cc1cnc[nH]1)Nc1cccc(-c2cccc(-c3nc4ccc(C(F)(F)F)cc4[nH]3)c2)c1,101% (active),35%,-3,102% (active),inactive,inactive,inactive,inactive
COc1ccccc1C1CCN(C2CCC(NC(=O)/C=C/c3ccc4c(c3)OC(F)(F)O4)CC2)CC1 (stereo not given),31%,52% (active),-2,98% (active),inactive,inactive,inactive,inactive
c1ccc(Oc2ccc(Nc3nc(NCCc4cnc[nH]4)nc(NC4CCCC4)n3)cc2)cc1,23%,-5%,6,97% (active),inactive,inactive,inactive,inactive

SMILES,growth inhibition [1],inhibition [2],inhibition [3] [%],growth inhibition [4],outcome [5],outcome [6],outcome [7],outcome [8]
COc1cc(CNCCCCCCNCc2cc(OC)c(OC)c3ccccc23)c2ccccc2c1OC,100% (active),100% (active),-1,100% (active),inactive,inactive,inactive,inactive
Fc1ccc(-c2nc(NCc3cccc(C(F)(F)F)c3)nn2-c2cccc(C(F)(F)F)c2)cc1C(F)(F)F,58% (active),2%,-5,90% (active),inactive,inactive,inactive,inactive
O=C(Nc1cccc(CN2CCCN(Cc3ccc(F)cc3)CC2)c1)c1ccc(Cl)c(Cl)c1,17%,27%,7,95% (active),inactive,inactive,inactive,inactive
CN(C)CCn1cc(C(=O)c2cc(Cl)ccc2O)cc1-c1nc2ccccc2c(=O)[nH]1,87% (active),16%,-3,99% (active),inactive,inactive,inactive,inactive
O=C(Nc1ccc(Cl)cc1)c1ccc(S(=O)(=O)NCC2CCN(CC3CCCCC3)CC2)cc1,8%,40%,-2,93% (active),inactive,inactive,inactive,inactive
COc1ccc(C(=O)C2CCN(CCCCNC(=O)c3ccc(NC(=O)c4cc(Cl)cc(Cl)c4)cc3)CC2)cc1,84% (active),35%,5,100% (active),inactive,inactive,inactive,inactive
CC1CC1C(=O)NC1CCN(CC2(c3ccccc3)CCCCC2)CC1 (stereo not given),95% (active),-1%,0,97% (active),inactive,inactive,inactive,inactive
COc1ccc(-c2cccc(NC(=O)c3ccc(Cl)cc3)c2)cc1CNC(C)C,44%,53% (active),-4,101% (active),inactive,inactive,inactive,inactive
CCN(CC)CCCC(C)Nc1cc(C=Cc2ccccc2Cl)nc2cc(Cl)ccc12 (stereo not given),77% (active),0%,-2,99% (active),inactive,inactive,inactive,inactive
Cc1cccc2[nH]c(-c3cccc(-c4cccc(C(=O)N5CCCCC5CN5CCC(O)C5)c4)c3)nc12 (stereo not given),71% (active),19%,-5,89% (active),inactive,inactive,inactive,inactive
O=C(N[C@@H](CC1CCCCC1)C(=O)NC1CCCc2ccccc21)c1ccc(O)c(-c2ccc(Cl)c(Cl)c2)c1 (stereo not given in full),99% (active),1%,-3,98% (active),inactive,inactive,inactive,inactive
Cc1c(Cl)ccc2c(C(=O)Nc3ccncc3)cc(-c3cccnc3)nc12,83% (active),16%,-3,99% (active),inactive,inactive,inactive,inactive
O=C(Nc1ccc2nc3n(c(=O)c2c1)CCCCC3)C(=O)N1CCN(c2ccc(F)cc2)CC1,86% (active),10%,-1,93% (active),inactive,inactive,inactive,inactive
CC(CON1C(N)=NC(N)=NC1(C)C)Cc1ccc(Cl)cc1Cl (stereo not given),97% (active),61% (active),2,92% (active),inactive,inactive,inactive,inactive
O=C(Nc1cccc(C(F)(F)F)c1)c1cccc(S(=O)(=O)NCC2CCN(CC3CCCCC3)CC2)c1,5%,27%,0,97% (active),inactive,inactive,inactive,inactive
CCN(CC)CCCC(C)Nc1cc(C=Cc2ccc([N+](=O)[O-])cc2)nc2ccc(OC)cc12 (stereo not given),100% (active),37%,4,100% (active),inactive,inactive,inactive,inactive
CC(C)(C)c1ccc(CNCCOc2ccc(Nc3nnc(-c4ccc(-c5ncc[nH]5)cc4)o3)c3ccccc23)cc1,88% (active),43%,0,100% (active),inactive,inactive,inactive,inactive
CN(C)c1ccc(CN2CCC(NC(=O)c3ccc(-c4cccc(C(F)(F)F)c4)s3)CC2)cc1,40%,90% (active),-4,97% (active),inactive,inactive,inactive,inactive
CCN(CC)CCCC(C)N=C(Nc1ccc(C#N)cc1O)Nc1ccccc1Br (stereo not given),-2%,4%,2,89% (active),inactive,inactive,inactive,inactive
CS(=O)(=O)c1ccc(CNCc2ccc(-c3cccc(-c4nc5ccc(F)cc5[nH]4)c3)cc2)cc1,74% (active),33%,-5,102% (active),inactive,inactive,inactive,inactive

# From PubChem BioAssay
